Experimental data as given in PubChem BioAssay (NCI).
Compounds without any hit were thinned out: in the full panel of roughly 83,000, 20% have a hit.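 Interpretation: 100, growth as untreated; towards 0, rising growth inhibition; 0, no net growth; 0 to -100, cell death. Compounds scoring below 10 were considered active.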 Calls of active or inactive are those of the source.

Legend:
Experiment in all cases: NCI-60 one-dose screen, 48 h (100 = growth as untreated, 0 = no growth, -100 = all killed)
Details in all cases: 10 µM
NCI-H23 lung = system: NCI-H23 lung
NCI-H226 lung = system: NCI-H226 lung
NCI-H322M lung = system: NCI-H322M lung
HOP-62 NSCLC = system: HOP-62 NSCLC
NCI-H460 lung = system: NCI-H460 lung
NCI-H522 lung = system: NCI-H522 lung
A549/ATCC NSCLC = system: A549/ATCC NSCLC
786-0 renal = system: 786-0 renal
COLO 205 colon = system: COLO 205 colon
DU-145 prostate = system: DU-145 prostate

Measured: growth

COc1cc(-c2nn3c(/C=C4/C(=O)Nc5ccccc54)c(-c4ccc(C)cc4)nc3s2)cc(OC)c1OC
inactive: NCI-H23 lung 51.2% | NCI-H226 lung 96.4% | NCI-H322M lung 73.5% | HOP-62 NSCLC 79.5% | NCI-H460 lung 29% | NCI-H522 lung 58% | A549/ATCC NSCLC 29.8% | 786-0 renal 70.9% | COLO 205 colon 68.5% | DU-145 prostate 14%

C=C(Cl)[C@@](Cl)(CBr)CC[C@@H](Br)C(C)(C)Cl
active: NCI-H322M lung -98.1% | HOP-62 NSCLC -93.2% | NCI-H460 lung -47.7% | A549/ATCC NSCLC -6.36% | 786-0 renal -65.5% | COLO 205 colon -70.3% | DU-145 prostate -94.3%
inactive: NCI-H23 lung 83.2% | NCI-H226 lung 105% | NCI-H522 lung 85.1%

CC1(C)OC2=C(CC1Br)C(=O)C(=O)c1ccccc12 (stereo not given)
inactive: NCI-H322M lung 27.1%
active: NCI-H23 lung -64.3% | NCI-H226 lung -6.31% | HOP-62 NSCLC -88.1% | NCI-H460 lung 3.62% | NCI-H522 lung -67.6% | A549/ATCC NSCLC -39.9% | 786-0 renal -40.4% | COLO 205 colon -87.8% | DU-145 prostate -95.1%

Cc1cc(Cl)nc(N(CCCNc2ccnc3cc(Cl)ccc23)Cc2cccs2)n1
inactive: NCI-H226 lung 41.1% | NCI-H322M lung 29.7% | HOP-62 NSCLC 23.1% | A549/ATCC NSCLC 18.1% | 786-0 renal 17.4% | DU-145 prostate 30.7%
active: NCI-H23 lung -12.9% | NCI-H460 lung 7.09% | NCI-H522 lung -0.273% | COLO 205 colon -73.3%

O=C1/C(=C\c2ccc(Br)cc2)CN(C(=O)c2ccccc2F)C/C1=C\c1ccc(Br)cc1
active: NCI-H226 lung -30.3% | HOP-62 NSCLC -7.85% | NCI-H522 lung -1.44% | A549/ATCC NSCLC 2.51% | 786-0 renal -52.4% | COLO 205 colon 5.27% | DU-145 prostate 6.51%
inactive: NCI-H23 lung 23.5% | NCI-H322M lung 60.7% | NCI-H460 lung 43.3%

O=C1NC(=O)c2ncccc21
inactive: NCI-H23 lung 101% | NCI-H226 lung 96.3% | NCI-H322M lung 106% | HOP-62 NSCLC 109% | NCI-H460 lung 111% | NCI-H522 lung 171% | A549/ATCC NSCLC 98.8% | 786-0 renal 102% | COLO 205 colon 114% | DU-145 prostate 113%

COc1cc2cc3c(nc2cc1OC)CCN3Cc1ccc(NC(=O)Nc2cc(C(F)(F)F)cc(C(F)(F)F)c2)cc1
inactive: NCI-H23 lung 77.9% | NCI-H226 lung 92.6% | NCI-H322M lung 72.5% | HOP-62 NSCLC 97.5% | NCI-H460 lung 63.3% | NCI-H522 lung 51.8% | A549/ATCC NSCLC 52.1% | 786-0 renal 81.4% | COLO 205 colon 90% | DU-145 prostate 94.7%

CSCCCNC(=O)c1ccc2c(c1)/C(=C/c1[nH]c(C)cc1C)C(=O)N2
active: 786-0 renal 6.49%
inactive: NCI-H23 lung 28.6% | NCI-H226 lung 41.8% | NCI-H322M lung 50.4% | HOP-62 NSCLC 35.5% | NCI-H460 lung 30.8% | NCI-H522 lung 41% | A549/ATCC NSCLC 29.2% | COLO 205 colon 31.5% | DU-145 prostate 27.9%

CCCCCCCCCCCCCCCCCCOCC(COCCOCC[N+]1(CCCCCC(=O)[O-])CCCC1)Oc1ncccn1 (stereo not given)
inactive: NCI-H23 lung 46.5% | NCI-H226 lung 56% | NCI-H322M lung 101% | HOP-62 NSCLC 21.3% | NCI-H460 lung 23.7% | NCI-H522 lung 12.9% | A549/ATCC NSCLC 51.2% | 786-0 renal 52.8% | DU-145 prostate 77.6%
active: COLO 205 colon -17.2%

CCN1CCC2(CC1)OC(c1ccccc1)C(c1ccccc1)O2 (stereo not given)
inactive: NCI-H23 lung 106% | NCI-H226 lung 96.6% | NCI-H322M lung 133% | HOP-62 NSCLC 114% | NCI-H460 lung 118% | NCI-H522 lung 116% | A549/ATCC NSCLC 105% | 786-0 renal 92.7% | COLO 205 colon 106% | DU-145 prostate 115%

CC(=O)c1cc(Cl)ccc1O
inactive: NCI-H23 lung 106% | NCI-H226 lung 98.1% | NCI-H322M lung 101% | HOP-62 NSCLC 107% | NCI-H460 lung 101% | NCI-H522 lung 118% | A549/ATCC NSCLC 101% | 786-0 renal 104% | COLO 205 colon 112% | DU-145 prostate 105%

CCOC(=O)C(CSC(c1ccccc1)(c1ccccc1)c1ccccc1)NC(=O)C(CSC(c1ccccc1)(c1ccccc1)c1ccccc1)NC(c1ccccc1)(c1ccccc1)c1ccccc1 (stereo not given)
inactive: NCI-H23 lung 116% | NCI-H226 lung 93.5% | NCI-H322M lung 101% | HOP-62 NSCLC 101% | NCI-H460 lung 106% | NCI-H522 lung 99.4% | A549/ATCC NSCLC 95.1% | 786-0 renal 104% | COLO 205 colon 112% | DU-145 prostate 115%

COc1ccc(CN2CCC(N3CCCC3=O)c3cc(Cl)ccc32)cc1 (stereo not given)
inactive: NCI-H23 lung 96% | NCI-H226 lung 114% | NCI-H322M lung 104% | HOP-62 NSCLC 98.3% | NCI-H460 lung 110% | NCI-H522 lung 75.6% | A549/ATCC NSCLC 104% | 786-0 renal 109% | COLO 205 colon 110% | DU-145 prostate 116%

N=C(N)c1ccc(-c2ccc(-c3ccco3)o2)cc1
inactive: NCI-H23 lung 94.8% | NCI-H226 lung 77.8% | NCI-H322M lung 67% | HOP-62 NSCLC 81.7% | NCI-H460 lung 62.8% | NCI-H522 lung 95% | A549/ATCC NSCLC 68.7% | 786-0 renal 79.9% | DU-145 prostate 88.2%
active: COLO 205 colon -90.2%

COc1ccc(NC(=O)CSc2nc3ccccc3c(=O)n2CCc2ccccc2)cc1
inactive: NCI-H23 lung 92.2% | NCI-H226 lung 93.9% | NCI-H322M lung 81.5% | HOP-62 NSCLC 48.3% | NCI-H460 lung 75.5% | NCI-H522 lung 105% | A549/ATCC NSCLC 75.1% | 786-0 renal 95.3% | COLO 205 colon 95.5% | DU-145 prostate 101%

CCOCCOCCOCCOCCOCCOCCOCCOCCOCCO (tested in a mixture with another compound)
active: NCI-H23 lung 7.79% | NCI-H522 lung -66.5% | COLO 205 colon -89.7%
inactive: NCI-H226 lung 28.2% | NCI-H322M lung 51.4% | HOP-62 NSCLC 24.4% | NCI-H460 lung 12.9% | A549/ATCC NSCLC 14% | 786-0 renal 39.3% | DU-145 prostate 28.1%

COc1cc(Cc2cc(-c3ccc(Cl)cc3)n[nH]c2=O)ccc1O
inactive: NCI-H23 lung 83.5% | NCI-H226 lung 224% | NCI-H322M lung 119% | HOP-62 NSCLC 104% | NCI-H460 lung 74.2% | NCI-H522 lung 105% | A549/ATCC NSCLC 58.6% | 786-0 renal 103% | COLO 205 colon 111% | DU-145 prostate 128%

C=C(C(=O)c1ccccc1)C(NC(C)(C)C)c1ccccc1 (stereo not given)
inactive: NCI-H23 lung 31.9% | NCI-H226 lung 67.9% | NCI-H322M lung 98.6% | HOP-62 NSCLC 47.5% | NCI-H460 lung 26.9% | A549/ATCC NSCLC 43.2% | 786-0 renal 23.1% | DU-145 prostate 20.6%
active: NCI-H522 lung -83.9% | COLO 205 colon -77%

CCOC(=O)C1(CC(C)C)CCOC1=O (stereo not given)
inactive: NCI-H23 lung 102% | NCI-H226 lung 106% | NCI-H322M lung 104% | HOP-62 NSCLC 109% | NCI-H460 lung 103% | NCI-H522 lung 100% | A549/ATCC NSCLC 94.8% | 786-0 renal 107% | COLO 205 colon 115% | DU-145 prostate 105%

COc1cc(-c2cc(/C=C/C(=O)c3ccc4c(c3)OCO4)[nH]n2)cc(OC)c1OC
inactive: NCI-H23 lung 102% | NCI-H226 lung 84.6% | NCI-H322M lung 54.2% | HOP-62 NSCLC 48.7% | NCI-H460 lung 68.6% | NCI-H522 lung 57.4% | A549/ATCC NSCLC 87.2% | 786-0 renal 40.6% | COLO 205 colon 100% | DU-145 prostate 48%

CN(C)CCN1C(=O)c2cccc3c(-c4ccc5ncn(C6CCCCC6)c5c4)ccc(c23)C1=O
inactive: NCI-H23 lung 30.5% | NCI-H226 lung 25.1% | NCI-H322M lung 25.3% | HOP-62 NSCLC 23.4% | 786-0 renal 19.1% | DU-145 prostate 27%
active: NCI-H460 lung 1.4% | NCI-H522 lung 4.65% | A549/ATCC NSCLC 3.34% | COLO 205 colon 8.59%

COc1cc(Cl)cc(-c2nn(-c3cccc(NC(=O)Nc4ccc(Cl)c(C(F)(F)F)c4)c3)cc2-c2ccncc2)c1
inactive: NCI-H322M lung 18.7% | HOP-62 NSCLC 13.5% | DU-145 prostate 15.2%
active: NCI-H23 lung 0.301% | NCI-H226 lung -2.82% | NCI-H460 lung 2.76% | NCI-H522 lung -10.4% | A549/ATCC NSCLC 5.2% | 786-0 renal -4.76% | COLO 205 colon -48.3%

COc1cc(/C=N/NC(=O)c2ccccc2Nc2cccc(C(F)(F)F)c2)cc(OC)c1OC
active: NCI-H460 lung -17.6% | NCI-H522 lung 4.06% | DU-145 prostate -22.6%
inactive: NCI-H23 lung 45.3% | NCI-H226 lung 36.9% | NCI-H322M lung 47% | HOP-62 NSCLC 133% | A549/ATCC NSCLC 15% | 786-0 renal 177% | COLO 205 colon 54.4%

CC(=O)CSC(C)=O
inactive: NCI-H23 lung 108% | NCI-H226 lung 99% | NCI-H322M lung 104% | HOP-62 NSCLC 101% | NCI-H460 lung 103% | NCI-H522 lung 105% | A549/ATCC NSCLC 99.6% | 786-0 renal 102% | COLO 205 colon 119% | DU-145 prostate 117%

CC(C)(C)c1ccc(N2CSC(=S)N(c3ccc(C(C)(C)C)cc3)C2)cc1
active: NCI-H522 lung -14.2%
inactive: NCI-H23 lung 86.5% | NCI-H226 lung 93.2% | NCI-H322M lung 86.7% | HOP-62 NSCLC 88.2% | NCI-H460 lung 91.7% | A549/ATCC NSCLC 38% | 786-0 renal 103% | COLO 205 colon 92.5% | DU-145 prostate 123%
